Data as given in PubChem BioAssay (NCATS).
Records with an inconclusive call do not appear. The source made the active and inactive calls. Calls follow the shape of the dose curve; as a rule, active = well fitted inhibition curve with a large enough effect; inconclusive = small, poorly fitted or top-dose-only effect; inactive = flat fitted curve, though single readings scatter.

Tests used:
[1] = qHTS profiling for inhibitors of Plasmodium falciparum proliferation (AID 504749); also: nearly all actives have a fitted effect of over 60% in size;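 as to activity, negative = inhibition: 0% = DMSO vehicle and full inhibition = artemisinin control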; conditions: P. falciparum in erythrocytes, SYBR Green DNA, 72 h
Outline: (§1)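 Readout was DNA-dye fluorescence from lysed cultures, ex 485/em 535 nm. Parasitized red cells had grown 72 h with compound; data scaled between 0.29 uM artemisinin and DMSO wells and corrected using vehicle-only plates.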

3D7 = test: as above; conditions: P. falciparum in erythrocytes, SYBR Green DNA, 72 h; series mostly up to 28.7 µM
Outline: as §1

7G8 = test: as above; conditions: P. falciparum in erythrocytes, SYBR Green DNA, 72 h; series mostly up to 28.7 µM
Outline: as §1

ATS189 = test: as above; conditions: P. falciparum in erythrocytes, SYBR Green DNA, 72 h; series mostly up to 28.7 µM
Outline: as §1

C2A = test: as above; conditions: P. falciparum in erythrocytes, SYBR Green DNA, 72 h; series mostly up to 28.7 µM
Outline: as §1

CP192 = test: as above; conditions: P. falciparum in erythrocytes, SYBR Green DNA, 72 h; series mostly up to 28.7 µM
Outline: as §1

CP211 = test: as above; conditions: P. falciparum in erythrocytes, SYBR Green DNA, 72 h; series mostly up to 28.7 µM
Outline: as §1

CP217 = test: as above; conditions: P. falciparum in erythrocytes, SYBR Green DNA, 72 h; series mostly up to 28.7 µM
Outline: as §1

AA1029 = test: as above; conditions: P. falciparum in erythrocytes, SYBR Green DNA, 72 h; series mostly up to 28.7 µM
Outline: as §1

CP203 = test: as above; conditions: P. falciparum in erythrocytes, SYBR Green DNA, 72 h; series mostly up to 28.7 µM
Outline: as §1

AS120 = test: as above; conditions: P. falciparum in erythrocytes, SYBR Green DNA, 72 h; series mostly up to 28.7 µM
Outline: as §1

ATS95 = test: as above; conditions: P. falciparum in erythrocytes, SYBR Green DNA, 72 h; series mostly up to 28.7 µM
Outline: as §1

CP185 = test: as above; conditions: P. falciparum in erythrocytes, SYBR Green DNA, 72 h; series mostly up to 28.7 µM
Outline: as §1

CP191 = test: as above; conditions: P. falciparum in erythrocytes, SYBR Green DNA, 72 h; series mostly up to 28.7 µM
Outline: as §1

CP194 = test: as above; conditions: P. falciparum in erythrocytes, SYBR Green DNA, 72 h; series mostly up to 28.7 µM
Outline: as §1

CP201 = test: as above; conditions: P. falciparum in erythrocytes, SYBR Green DNA, 72 h; series mostly up to 28.7 µM
Outline: as §1

CP215 = test: as above; conditions: P. falciparum in erythrocytes, SYBR Green DNA, 72 h; series mostly up to 28.7 µM
Outline: as §1

[2] = at 28.7 µM (top of the series), parasite line A
[3] = at 28.7 µM (top of the series), parasite line B
[4] = at 12.8 µM (top of the series), parasite line A
[5] = at 12.8 µM (top of the series), parasite line B
Potency is read from the fitted curve at half-maximal effect.

CN(C)CC[C@@H](c1ccc(Br)cc1)c1ccccn1
active: Potency (7G8) 8.91 µM
inactive: activity, negative = inhibition [1, 2] -5.21% | activity, negative = inhibition [1, 3] 2.6% | Potency (3D7) | Potency (ATS189) | Potency (C2A) | Potency (CP192) | Potency (CP211) | Potency (CP217)

CCc1cccc(N(C)C(N)=Nc2cccc3ccccc23)c1
active: Potency (7G8) 3.98 µM | Potency (AA1029) 3.55 µM | Potency (CP203) 4.78 µM
inactive: activity, negative = inhibition [1, 2] -26.1% | activity, negative = inhibition [1, 3] -10.7% | Potency (3D7) | Potency (C2A) | Potency (CP192)

CCN(CC)CCNC(=O)c1cc(S(C)(=O)=O)ccc1OC
inactive: activity, negative = inhibition [1, 4] 11.8% | activity, negative = inhibition [1, 5] 10.3% | Potency (3D7) | Potency (7G8) | Potency (AA1029) | Potency (AS120) | Potency (ATS189) | Potency (ATS95) | Potency (C2A) | Potency (CP185) | Potency (CP191) | Potency (CP217)

COc1cc2c(cc1OC)-c1cc(=Nc3c(C)cc(C)cc3C)n(C)c(=O)n1CC2
active: Potency ([1]; parasite line A) 2.82 µM | Potency ([1]; parasite line B) 2.51 µM | Potency (3D7) 2.51 µM | Potency (7G8) 0.891 µM | Potency (AA1029) 2.82 µM | Potency (AS120) 3.55 µM | Potency (ATS189) 7.94 µM | Potency (ATS95) 3.55 µM | Potency (C2A) 2.82 µM | Potency (CP185) 5.62 µM | Potency (CP191) 3.98 µM | Potency (CP192) 9.53 µM | Potency (CP194) 4.78 µM | Potency (CP201) 4.26 µM | Potency (CP215) 5.36 µM | Potency (CP217) 3.55 µM

C[C@H](CS)C(=O)N1CCC[C@H]1C(=O)O
inactive: activity, negative = inhibition [1, 2] -25.9% | activity, negative = inhibition [1, 3] 10.2% | Potency (3D7) | Potency (7G8) | Potency (AA1029) | Potency (AS120) | Potency (ATS189) | Potency (ATS95) | Potency (C2A) | Potency (CP185) | Potency (CP191) | Potency (CP194) | Potency (CP201) | Potency (CP203) | Potency (CP215) | Potency (CP217)

Cc1nc2ccccn2c(=O)c1CCN1CCC(C(=O)c2ccc(F)cc2)CC1
inactive: activity, negative = inhibition [1, 2] -18.1% | activity, negative = inhibition [1, 3] 11.2% | Potency (3D7) | Potency (AS120) | Potency (CP185) | Potency (CP192) | Potency (CP201) | Potency (CP211) | Potency (CP215) | Potency (CP217)
active: Potency (7G8) 14.1 µM | Potency (CP191) 7.94 µM

CN(C(=O)CCCOc1ccc2[nH]c(=O)ccc2c1)C1CCCCC1
inactive: activity, negative = inhibition [1, 2] -9.28% | activity, negative = inhibition [1, 3] 16% | Potency (3D7) | Potency (AA1029) | Potency (AS120) | Potency (ATS189) | Potency (ATS95) | Potency (CP185) | Potency (CP191) | Potency (CP192) | Potency (CP201) | Potency (CP203) | Potency (CP211) | Potency (CP215) | Potency (CP217)
active: Potency (7G8) 11.2 µM

C[C@]12CCC(=O)C=C1CC[C@@H]1[C@@H]2CC[C@@]2(C)[C@H]1CC[C@]2(O)C(=O)CO
inactive: activity, negative = inhibition [1, 2] -9.28% | activity, negative = inhibition [1, 3] 20.5% | Potency (3D7) | Potency (AA1029) | Potency (AS120) | Potency (ATS189) | Potency (ATS95) | Potency (C2A) | Potency (CP185) | Potency (CP191) | Potency (CP192) | Potency (CP194) | Potency (CP201) | Potency (CP203) | Potency (CP211) | Potency (CP215) | Potency (CP217)

CN(C)CC/C=C1\c2ccccc2COc2ccccc21
active: Potency (7G8) 12.6 µM | Potency (AA1029) 8.91 µM
inactive: activity, negative = inhibition [1, 2] 0.213% | activity, negative = inhibition [1, 3] 6.5% | Potency (3D7) | Potency (CP191) | Potency (CP192)

CCN1CCc2nc(N)oc2CC1
inactive: activity, negative = inhibition [1, 2] 1.51% | activity, negative = inhibition [1, 3] 1.64% | Potency (3D7) | Potency (7G8) | Potency (AA1029) | Potency (AS120) | Potency (ATS189) | Potency (ATS95) | Potency (C2A) | Potency (CP185) | Potency (CP191) | Potency (CP192) | Potency (CP194) | Potency (CP201) | Potency (CP211) | Potency (CP215) | Potency (CP217)

CC(C(=O)O)c1ccc(CC2CCCC2=O)cc1 (stereo unspecified)
inactive: activity, negative = inhibition [1, 2] 0.257% | activity, negative = inhibition [1, 3] 5.29% | Potency (3D7) | Potency (7G8) | Potency (AA1029) | Potency (AS120) | Potency (ATS189) | Potency (ATS95) | Potency (C2A) | Potency (CP185) | Potency (CP191) | Potency (CP192) | Potency (CP194) | Potency (CP201) | Potency (CP211) | Potency (CP215) | Potency (CP217)

CNC1(C)C2CCC(C2)C1(C)C (stereo unspecified)
inactive: activity, negative = inhibition [1, 2] 6.34% | activity, negative = inhibition [1, 3] 5.34% | Potency (3D7) | Potency (7G8) | Potency (AA1029) | Potency (AS120) | Potency (ATS189) | Potency (ATS95) | Potency (C2A) | Potency (CP185) | Potency (CP191) | Potency (CP192) | Potency (CP194) | Potency (CP201) | Potency (CP211) | Potency (CP215) | Potency (CP217)

CCCN(CCC)CCc1cccc2c1CC(=O)N2
inactive: activity, negative = inhibition [1, 2] -9.53% | activity, negative = inhibition [1, 3] -8.71% | Potency (3D7) | Potency (7G8) | Potency (AA1029) | Potency (AS120) | Potency (ATS189) | Potency (ATS95) | Potency (C2A) | Potency (CP185) | Potency (CP191) | Potency (CP192) | Potency (CP194) | Potency (CP201) | Potency (CP211) | Potency (CP215) | Potency (CP217)

CC[N+](C)(C)c1cccc(O)c1
inactive: activity, negative = inhibition [1, 4] 14.2% | activity, negative = inhibition [1, 5] 8.4% | Potency (3D7) | Potency (7G8) | Potency (AA1029) | Potency (AS120) | Potency (ATS189) | Potency (ATS95) | Potency (C2A) | Potency (CP185) | Potency (CP191) | Potency (CP192) | Potency (CP194) | Potency (CP201) | Potency (CP211) | Potency (CP217)

CCOC(=O)C1=C(C)NC(C)=C(C(=O)OC)C1c1cccc([N+](=O)[O-])c1 (stereo unspecified)
active: Potency (7G8) 10 µM | Potency (AA1029) 11.2 µM | Potency (AS120) 11.2 µM
inactive: Potency (C2A)
